Screens: PubChem, Broad Institute
aSyn 5UTR act: Activators working through SNCA 5'UTR binding (MLPCN) | alpha-synuclein 5'UTR reporter, activators screen | activity score, % (tested at 7.5 µM), hits read low | 300,000 tested, 7.1% active | AID 1814; in the data active = activity score below about -60%
A number is an active result; – = inactive. Only a sample is shown.

SMILES	aSyn 5UTR act
CC(C)CCNc1nnnc2c1sc1nc(N3CCOCC3)c3c(c12)CC(C)(C)SC3	–
O=C(NCCCn1ccnc1)Nc1ccc2c(c1)OCO2	-107
COc1ccccc1C(=O)NNC(=S)NC(=O)c1cccs1	–
O=C(N/N=C/c1cccs1)c1ccc2ccccc2c1	-239.8
Cc1ccc(N=C2NC(=O)/C(=C\c3cccs3)S2)cc1C	-85.2
Cc1ccc(NC(=O)Nc2ccccc2)cc1[N+](=O)[O-]	-145.2
COc1cccc(NC(=O)Nc2cc(C)on2)c1	-93
COc1cccc(OC)c1C(=O)NNC(=O)c1cccc(COc2ccc3c(c2)CCC3)c1	-91
Cc1ccc(OC(=O)c2ccc3nc(C)sc3c2)cc1	-76.1
CCCN1CCC(Oc2cccc(C(=O)NCCc3ccccc3)c2)CC1	-72.2
CNC(C)C#Cc1ccc2oc3cccc(OC)c3c(=O)c2c1 (stereo not given)	-128
O=[N+]([O-])c1ccccc1N/N=C\c1ccccc1Cl	-209
O=C(c1ccc(COc2ccc3c(c2)CCC3)o1)N1CCN(c2ccccc2)CC1	-73
CCCn1cnc2c(cnn2-c2ccc(F)cc2)c1=O	-115
COc1ccc(/C=C2\N=C(c3ccccc3Cl)NC2=O)cc1	-124
O=C(Nc1cccc(Cl)c1)Nc1ccc2c(c1)OCO2	-159
CCOC(=O)N1CCC(Nc2nc3ccccc3nc2NS(=O)(=O)c2ccc(Cl)cc2)CC1	-88
CCOC(=O)c1ccc(Nc2nc(N)c3cc(OC)c(OC)cc3n2)cc1	-104
COc1ccc(C(=O)c2oc3ccccc3c2N)cc1	-179
O=C(OCc1ccccc1)c1cccc(-c2nnc(-c3ccccc3)o2)c1	-69
O=C(O)c1ccc(Nc2nc(-c3cccnc3)cs2)cc1	-88
O=C(Nc1ccccc1Br)c1ccc(N2CCCC2=O)cc1	-124
CC1CCC/C(=N/Nc2nc3ccccc3s2)C1 (stereo not given)	-133.7
O=C(Nc1ccc2c(c1)OCO2)c1cc(-c2ccccc2Cl)on1	-143
COc1ccc(Cc2nc(-c3cccs3)no2)cc1	-115.3
SMILES	aSyn 5UTR act
COc1ccccc1-n1c(C)cc(/C=C2\C(=N)N3N=C(CC(=O)N4CCOCC4)SC3=NC2=O)c1C	-71.6
COc1ccc(C2C=C(c3ccccc3)Nc3nnnn32)cc1 (stereo not given)	-168
Cc1ccc(F)cc1NCC(=O)Nc1ccc(Br)cc1	-146
O=C(CSCC(=O)N1CCOCC1)Nc1nc(-c2ccc3c(c2)OCO3)cs1	-131
COc1ccc(NC(=O)c2ccc([N+](=O)[O-])o2)cc1	-320
COc1ccc(/C=N/Nc2nc3ccccc3[nH]2)c(OC)c1OC	-109
Cn1c(NC(=O)CCc2ccccc2)cc(=O)n(C)c1=O	-186
O=C(CCc1ccccc1)Nc1ccc2c(c1)OCCO2	-102
CC1CCN(C(=O)c2ccc(S(=O)(=O)Cc3ccccc3F)c([N+](=O)[O-])c2)CC1	-71
Nc1nnc(C(=O)c2ccccc2N)s1	-123.1
COc1ccc(-c2noc(-c3ccc(Br)o3)n2)cc1OC	-96.8
Cc1cc(N/N=C/c2ccc3c(c2)OCO3)nc2ccccc12	-180
CC(C)(C)C(=O)NC(=S)Nc1ccccc1F	-72
O=C(CSc1ccc(-c2ccccc2)nn1)N1CCCCC1	-155
O=C(Nc1nccs1)c1ccc(COc2ccccc2)o1	-113
CCC(=O)Nc1cccc(NC(=S)NC(=O)c2ccc(C)cc2)c1	-156
CCN(CC)C(=O)c1ccc2c(c1[N+](=O)[O-])C(=O)c1ccccc1C2=O	-93
COc1ccccc1N(Cc1ccccc1)S(=O)(=O)c1cccc(C(=O)Nc2ccc(C(C)=O)cc2)c1	-87.6
N#Cc1ccc(-c2csc(NC(=O)C3CC3)n2)cc1	-64
CC(=O)Nc1cccc(C(=O)/C=C/c2ccc(N(C)C)cc2)c1	-71
Cc1ccc(NC(=O)c2cc(=O)c3ccccc3o2)cc1	-189.6
Cc1ccccc1OCC(=O)NC1=NCCS1	-77.2
O=C(Nc1ccc2c(c1)OCO2)Oc1ccccc1	-106
COc1ccc(Cc2nc(C(=O)Nc3ccccc3)cs2)cc1	-73.1
Cc1ccc2cc(CCNC(=O)c3ccco3)c(=O)[nH]c2c1C	-137.9
SMILES	aSyn 5UTR act
CCOC(=O)c1cc2c(=O)c3ccccc3oc2nc1C	-153
CC(C)(C)C1CCC(OC(=O)CN2CCCCC2)CC1 (stereo not given)	-63
O=C(CSCc1ccccc1)Nc1ccc2c(c1)OCO2	-154
FC(F)(F)c1cc(-c2ccccn2)nc2cc(-c3ccccc3)nn12	-78
COc1ccccc1N1CCN(/N=C/c2ccc(Cl)c([N+](=O)[O-])c2)CC1	-127.6
Cc1nn(-c2ccccc2)c(C)c1C(=O)Oc1ccccc1	-115.3
CC(C)(O)C#Cc1ccc(C(=O)Nc2ccc3c(c2)OCO3)s1	-143
O=C(N/N=C/c1ccc(OC(=O)c2cccs2)cc1)c1cccc(F)c1	-96.5
CCOC(=O)/C=c1\s/c(=C\c2c(OC)ccc3ccccc23)c(=O)n1CC(=O)NCC1CCCO1 (stereo not given)	–
COc1ccccc1/C=C/C(=O)Nc1cccnc1	-75.8
CCOC(=O)N1CCN(C(=O)c2cc(COc3ccc(F)cc3F)on2)CC1	-65
O=C(COc1ccccc1)Nc1cccc(-c2nc3cc4ccccc4cc3[nH]2)c1	-140
CCCOc1ccccc1C1CC(=O)Nc2cc3c(cc21)OCCO3 (stereo not given)	–
COc1ccc(NC(=O)c2ccc(Br)o2)cc1	-159
COc1ccc(C)c2sc(N(CCCN(C)C)C(=O)c3ccc(S(=O)(=O)N4CCc5ccccc5C4)cc3)nc12	–
CN(Cc1c(F)cccc1Cl)C(=O)CNC(=O)c1sc2ccccc2c1Cl	-66.4
Cc1cc(C(=O)CSc2cccc[n+]2[O-])c(C)n1-c1ccc(OC(F)F)cc1	-102.9
O=C(Nc1ccccc1Br)c1cc(=O)c2ccccc2o1	-183.7
COc1cccc(NC(=O)c2ccco2)c1	-116
Cc1cc(C(=O)CSc2nnc3ccccn23)c(C)n1-c1ccccc1	–
COc1ccc(C(=O)N2CCc3ccc(NC(=O)c4ccccn4)cc3C2)cc1F	-101.2
Cc1[nH]n(-c2ccccc2)c(=O)c1/C=C1/C=c2ccccc2=N1	-69
CCC(C)OC(=O)n1ccc(C(=O)Nc2nccs2)n1 (stereo not given)	-68.9
O=C(Oc1ccc(OC(=O)C2CCC2)cc1)C1CCC1	-65
Cc1nc(-c2ccc(Cl)cc2)sc1C1(C)CC(c2ccccc2)=NO1 (stereo not given)	-134
SMILES	aSyn 5UTR act
C=CCNc1nc(Cl)nc(Nc2ccccc2)n1	-72
Cc1ccc(/C=N/N2CCN(c3ccccn3)CC2)o1	-80
CC(=O)c1cc2c(cc1NC(=O)c1ccc(C)cc1)OCO2	-101
COc1ccccc1/C=C/C=C(\C#N)C(=O)NC(C)c1ccccc1 (stereo not given)	-74.0
CCN(CC)c1ccc(O)c(C=Nc2ccc(C)c(C)c2)c1	-77
COc1cc2c(cc1NC(=O)COC(=O)CNC(=O)c1ccccc1)oc1ccccc12	-94.3
O=C1c2sc3nc4n(c(=O)c3c2CCC1Br)CCCCC4 (stereo not given)	-179.6
Cc1cccc(NC(=S)NC(=O)c2oc3ccccc3c2C)n1	-144
COC(=O)c1cccc(NC(=O)c2cc3ccccc3o2)c1	-104.7
S=C(NCCN1CCOCC1)N/N=C/c1c2ccccc2cc2ccccc12	-74
CC(C)(C)C(=O)/C(=C\c1ccc([N+](=O)[O-])cc1)n1cncn1	-276.5
COc1cc2c(cc1NC(=O)C(C)Sc1cccc[n+]1[O-])oc1ccccc12 (stereo not given)	-241.2
CCC(=O)Nc1cccc(NC(=S)NC(=O)c2cccc(C)c2)c1	-172
CN(C(=O)c1ccco1)c1nc(-c2ccccc2)cs1	-158
